The campaign covered roughly 53,000 sequences. About 3,700 (7%) were called active.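 How the source made its calls: active means gene knockdowns whose robust z-score for IL-1 alpha signal is at least 2 or at most -2, so actives lie on both sides; inactive means the rest.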 Many of the other results were omitted from the sample, so actives are more common in it than they were.

A short description of this test: Components of the Cytosolic LPS Sensing Pathway: Gene Identification via Genome-wide siRNA Screen.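 Further: robust z of the log signal after scaling to non-targeting control siRNA wells of the plate.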 The conditions noted are these: RAW264.7 macrophages, IL-1a HTRF, actives lie on both sides, screened at 100 nM (by protocol), cells primed 5 h with Pam3CSK4 first. An outline of the steps: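 Read-out: IL-1a HTRF on supernatant, divided by plate negative-control median ×100, log-transformed and converted to robust z-score. Cells were RAW264.7 given 100 nM siRNA, Pam3CSK4-primed 5 hours, then LipidA-transfected 24 hour.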
On the technique in general: In TR-FRET formats the signal depends on donor and acceptor labels being close together.
Consider GGAUCUGUACAAGACUUAUTT against Olfr800, for which the z-score was -0.011 (inactive).
Consider GGACAUGAACCUCUUCAAATT against Fads2, for which the z-score was 0.632 (inactive).
Consider GGAUAUUCCUGGACUGACATT against Rps6, for which the z-score was -0.996 (inactive).
With CCAAAACGUGCAACACAAUTT against Cops6, the z-score was 0.37 (inactive).
With GGCCCAUAUCUGCUCUCAUTT against Ssc5d, the z-score was -2.04 (active).
For CCUGAUCCGAUCAUCAGGATT against Cytip, the z-score was 0.133 (inactive).
For the sequence GCAUCGUCUAUAUUUUUGGTT against Timm50, the z-score is -1.56 (inactive).
To GGAGCUAAACUCCUUGAAGTT against Slc22a4 belongs 2.07 (active); to GCAGUUAACUACGUUGCAATT against Zranb2, -0.44 (inactive).
As to GGAGAGACAUCCAAAAGUATT against H60a, the z-score is 0.658 (inactive).
CCACCAUUUAUAUUUGGUUTT against Slc35g1: the z-score is -0.298 (inactive).
As to GCAUGUUUUACAGUGUUCATT against Rxfp1, the z-score was 2.7 (active).
In the case of GGACUAUAUGAGAUAAACUTT against Pask, the z-score was 0.371 (inactive).
Next, GGUUCCCAAAGUAGAAGCATT against Dkkl1: -0.231 (inactive); CCAGGAUUCCGACUGAAUCTT against Oscp1: -0.367 (inactive).
Next, CCCAAAGUGCUUUACAAUGTT against Aard: 2.1 (active); GCCUGUCCACAUCACUGUATT against Tmem171: -0.16 (inactive).
On to GGAAAUGUGGUAAUUCCGATT against Cd44, for which the z-score is 0.256 (inactive).
Next, CCAGAUGCUCGAUUCAGUGTT against Crim1: -0.44 (inactive); GGAUUAAAGAAAGACAUUGTT against Yme1l1: -2.04 (active); GGAGCAUCCUGGCAAACAGTT against Slc51b: -1.32 (inactive).
On to CCAUGGUCUAGCACAGUGGTT against Cpn2, for which the z-score is -0.079 (inactive).
For the sequence “GGUGCUGACUCCGACUAAATT against Nhsl1”, the z-score is 1.2 (inactive).
To GCAUGAGUUAUCAUAAUCATT against Itgb2 belongs 1.04 (inactive).
Next, GCUUACUACCAUUGGGAAUTT against Samt2: 1.65 (inactive); GGCGGUUCAAAUGUCCUCATT against Fut2: -2.02 (active).
Take GGUUCAGUUUGGAAAUGAATT against Rbm26: the z-score was 0.809 (inactive).
On to GCCAAGUGGUGACAUCAACTT against Ralgds, for which the z-score is 2.7 (active).
GCCUGACGGCACGUAUGUATT against Acox1: the z-score is 0.527 (inactive).
Take GGAGUACGAGCAAAUGGUGTT against Nfkbia: the z-score is 0.5 (inactive).
As for CCAUAUUUGAAGAAGUCCATT against Espl1, the z-score is -0.325 (inactive).
Take GGAGAAGUCCAUACGGAUCTT against Gpr18: the z-score is 0.184 (inactive).
Next, GGUCUCUAGUGGAAAAGCATT against A430093F15Rik: -3.05 (active); “GGCCCAUUGUUUGAGCCCATT against A530013C23Rik”: -0.961 (inactive); UGAAAAGAGCAAUGAAGAATT against Olfr177: -0.36 (inactive).
Turning to CCACAAUUUUUUCUGCCUCTT against Olfr492, the z-score was -0.694 (inactive).
On to CCGACAUCCUUGAUACGUUTT against Vps35l, for which the z-score was -2.12 (active).
Take CCAAAAUCGGGAAAGGAAATT against Ldb2: the z-score is -0.00816 (inactive).
For the sequence GCACGUAGUAAGAUGUUACTT against Cnot9, the z-score was -0.969 (inactive).
As for GCCGUAUCACCCUAAACUATT against Pxylp1, the z-score was 2.05 (active).
As for UUACUGGUUGCUGUUGUGGTT against Alyref, the z-score is 1.35 (inactive).
Turning to GCAGCCAAAUUCAUCCUCATT against Tspan33, the z-score was -0.552 (inactive).
Turning to CCGUUUAUUUAUCAGCUGGTT against Spsb4, the z-score is -1.18 (inactive).
GAUGCUAGUGAACCUCAUGTT against Olfr1020: the z-score is -0.765 (inactive).
Take GGCAAAUGUACUAAAAUGATT against Gpr34: the z-score was 0.764 (inactive).
In the case of GCAAAGUGGAUAUAGUGUCTT against Gprin1, the z-score was -0.217 (inactive).
Turning to CCUAAGAUUUUGGAACAAATT against Cenpm, the z-score was -0.47 (inactive).
Next, GGGUGUGAAAGUCAAUAAATT against 4930591A17Rik: 1.02 (inactive).
To UUGAACAGUGGAACAAUGATT against Fbxo27 belongs 2.59 (active).
To GUUCGCUGAACACGUCUUCTT against Hpcal1 belongs 0.549 (inactive); to GGCUGUCAAGAAGCACAUCTT against Inhba, 1.08 (inactive).
On to CCACUUCUUUCCAUGAACUTT against Slc6a4, for which the z-score is 0.7 (inactive).
In the case of GGAUUCAUAAAAGAAGCAATT against Zfp90, the z-score was 0.8 (inactive).
With GGCCUUAGUUUAUACAUGUTT against Dusp18, the z-score is 0.628 (inactive).
Turning to GCGAGGAGAGUGUGUUUUCTT against Bop1, the z-score is 2.08 (active).
Next, GCCGAUAGCAUAGACAGUGTT against Kansl2: 0.6 (inactive).
Regarding GCAUCAAAAUCGGUUUCUGTT against Lkaaear1, the z-score is 0.759 (inactive).
In the case of GCACAUUCAUAGGAGUACCTT against Vmn1r237, the z-score is 0.371 (inactive).
Regarding GUUCAAGACGGAGAAGAGGTT against Gpr27, the z-score is 3.03 (active).
Next, GGAGGAUUCAUGCUUUGUUTT against Morc2b: 0.238 (inactive); GACUUACUUGCAUCACUGATT against Vmn1r4: -0.732 (inactive).
For GGCUUUGCUACUUGGGAUATT against Wdr86, the z-score was 3.16 (active).
As for GGUGUCAGGAUUUUAUAACTT against Etfbkmt, the z-score was -0.182 (inactive).
As to CCAGGUCGAACUUCUGUGCTT against Slc39a8, the z-score was -0.82 (inactive).
Turning to CGGAUAACAAAAGUAGCAATT against Trp53rka, the z-score is 0.276 (inactive).
Turning to GGUUCUGUCUUUUACUUUCTT against Olfr1496, the z-score was 0.232 (inactive).
As to GGCAACUGAAAUGUUUGUUTT against Rap2c, the z-score is 2.14 (active).
To GGACCGUAUCCCAAAAGAUTT against Klf1 belongs -0.968 (inactive).
Consider GGUGUUUUGUGAAUUGAAATT against Leprotl1, for which the z-score was -1.05 (inactive).
As to GGGAGGAAAUUAAAUUUCATT against Hif1an, the z-score is -0.223 (inactive).
As for GCAUCACUGCCACAGUGCATT against Olfr159, the z-score was -0.133 (inactive).
Turning to GGUUCCUCUUGUGAGUGCCTT against Gpr137b, the z-score was -0.974 (inactive).
Next, GGUGUAACACUCAUUUAUCTT against Ifitm3: 2.88 (active); GCUGCUCUGCUAUAAGUAUTT against Kptn: -0.269 (inactive).
On to “GGUAGAGAAUUGAAACCUATT against Klhdc10”, for which the z-score is -0.776 (inactive).
On to “CCUGUUCUGUUAUCAACGGTT against Plxdc1”, for which the z-score was 0.123 (inactive).
For the sequence GGAACUCACGCACAUAUUUTT against Net1, the z-score is -0.483 (inactive).
To CGCAGUGAUUAUGACCUCCTT against Thegl belongs -2.34 (active).
With GGAAGUGGCGAGGUUCUAUTT against Folr1, the z-score was 0.782 (inactive).
As to GGACAGCACAAUUACCUUUTT against Nr3c1, the z-score was -0.299 (inactive).
On to GCUCCUAUCCACAAUGCUGTT against Radil, for which the z-score is -0.0853 (inactive).
Next, GCCUCUUAAUUUUAAGCUGTT against Gpr82: -0.505 (inactive); GCACUGGACUUAGGAUGGUTT against Ankrd22: 2.2 (active); GGGAAUUUGGUAUCAAUUUTT against Epgn: 1.7 (inactive).
As to GGACCAAGGCUUUAUGAACTT against Crygn, the z-score is 0.404 (inactive).
Next, CGUACAGUGAUGAUUUUGATT against Cep162: 0.218 (inactive); UUGUUAUAGCACUUCCAAATT against Vwa3b: 2.12 (active).
Take GCCAAGUAAAACCAAAUGUTT against Ldlrad4: the z-score is -1.85 (inactive).
In the case of GGUCCAGAGGAUGAACAGATT against Crcp, the z-score was 0.551 (inactive).
Regarding GGAGUUGCCCUCAUCUUCATT against Casp6, the z-score is -1.59 (inactive).
With GGUUUAAGGUAGUUCAUGATT against Faf1, the z-score was -0.0439 (inactive).
GGACAACAUUAUAGGAAAGTT against Neu3: the z-score was 2.36 (active).
As to GGCUAAAUAUGUGAUUAGUTT against Maob, the z-score was -0.311 (inactive).
For the sequence CGUGAAAUAGAUGAUACCUTT against Cdc5l, the z-score is 0.625 (inactive).
Turning to CGUGAAUCACUAUACAUAATT against A630052C17Rik, the z-score is -1.39 (inactive).
As for GGCUGAAAGUGAAGAAACGTT against Srp68, the z-score is -2.11 (active).
Next, GGUCAGUUGAGAUGUUUUUTT against Pag1: 0.346 (inactive).
On to GCUCCAGCUUGCACUCUUGTT against Trp53i13, for which the z-score was 1.36 (inactive).
For the sequence GGUAAAUGUCUGCUCUGAGTT against Selenok, the z-score was -2.53 (active).
On to GGAUCAAAUUACAGAUCUUTT against Eef1e1, for which the z-score was 1.81 (inactive).
Next, GGUACAACAAAAAUGUGACTT against Vmn1r73: -1.39 (inactive); GGGAGUUACUAACCACUUCTT against Gja3: -2.05 (active).
As to GGAUCUAGAACAGAAAAUGTT against Stat3, the z-score was -1.55 (inactive).
As to GGAGGACAACAAGUACUGCTT against Smap1, the z-score is -1.08 (inactive).
In the case of GGACAGGUACUUUUCCCUGTT against Gnpda2, the z-score is -1.19 (inactive).
Next, GGAAGCAAAAUAAAGAAACTT against Myo1e: 0.109 (inactive).
For the sequence GGAGAAAUUCAAACAAGUATT against 4930503B20Rik, the z-score was 0.275 (inactive).

The values are drawn from PubChem BioAssay AID1508600 (Functional Genomics Laboratory (NCATS/FGL), 2020).
